Screening results: PubChem BioAssay, National Center for Advancing Translational Sciences (NCATS)
Sampled rows, rich in hits. Any-hit rate of the full collection: about 10%.
JMJD2A Tudor: JMJD2A Tudor domain (human) inhibition | AlphaScreen JMJD2A-Tudor / H3K4me3 peptide binding | Potency, µM (highest dose often 114 µM), without a hit: at the top dose activity change, negative = inhibition, hits mostly inhibitors | 390,000 compounds, 4.4% hits | AID 504339; further: potency means the concentration at half of the fitted maximal effect; on the % scale 0 is the no-effect control and ±100 the full control effect; nearly all actives have a fitted effect of over 50% in size
Six1-Eya2 inh: inhibitors of human Six1/Eya2 interaction; activity change, % (concentration not given with the values); AlphaScreen GST-Six1/His-Eya2 binding, biochemical; stronger effect = lower value; 360,000 compounds, 0.56% hits; in the data active means activity change below about -65%; inconclusive means mostly about -30% to -63%; further: on the % scale 0 is the no-effect control and ±100 the full control effect
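Compounds are tested against tagged Six1 and Eya2 proteins bridged by glutathione donor and nickel acceptor beads; after a one-hour incubation at 37 °C without light, AlphaScreen emission is recorded.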
HP1b binding inh: inhibitors of HP1-beta chromodomain binding to methylated histone tails | P83916 | AlphaScreen HP1-beta / biotin-H3K9me3 peptide binding | Potency, µM (doses to about 114 µM), inactives show at the top dose activity change, negative = inhibition, hits mostly inhibitors | 390,000 compounds, 0.56% hits; further: potency means the concentration at half of the fitted maximal effect; nearly all actives have a fitted effect of over 70% in size
Target sequence (P83916 whole entry, looked up): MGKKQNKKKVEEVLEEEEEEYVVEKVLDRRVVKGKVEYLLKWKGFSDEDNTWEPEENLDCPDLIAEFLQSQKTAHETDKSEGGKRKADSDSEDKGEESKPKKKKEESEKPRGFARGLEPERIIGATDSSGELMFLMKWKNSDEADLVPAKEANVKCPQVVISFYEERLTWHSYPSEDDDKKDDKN
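HP1-beta protein (50 nM final) preincubated 30 min at room temperature with biotinylated H3(1-18)K9me3 peptide (50 nM) in PBS pH 7.4, 0.01% Tween-20, then compound added for 30 min. AlphaScreen streptavidin donor/nickel chelate acceptor beads (10 ug/mL final), 30 min dark, luminescence read.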
CtBP-E1A inh: CtBP/E1A binding inhibition; AlphaScreen GST-E1A/His-CtBP binding, 1536-well; stronger effect = lower value; activity change, % (concentration not given with the values); 340,000 compounds, 0.49% hits; AID 651724; in the data active means activity change below about -65%; inconclusive means mostly about -30% to -63%; further: on the % scale 0 is the no-effect control and ±100 the full control effect
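Steps: dispense buffer (Tris pH 8.0, NaCl 300 mM, TCEP 1 mM, BSA, Tween 20); add 5X protein mix (GST-E1A, His-CtBP, 125 nM each); pin 23 nL compound; 2 h at 37 °C, dark; add 5X beads (50 ug/mL); 1 h; read.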
BAZ2B block: inhibitors of human BAZ2B bromodomain | Q9UIF8 | AlphaScreen BAZ2B-H3K14Ac peptide displacement | Potency, µM (series often up to 114 µM), inactives show at the highest dose activity change, negative = inhibition, usual class: inhibitors | 360,000 compounds, 4.4% hits; further: potency means the concentration at half of the fitted maximal effect; on the % scale 0 is the no-effect control and ±100 the full control effect; nearly all actives have a fitted effect of over 60% in size
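Multi-concentration screen (max 110 uM) measuring displacement of acetylated histone H3 peptide from BAZ2B by AlphaScreen, using 50 nM protein, 50 nM peptide and 10 ug/mL streptavidin donor plus Ni-chelate acceptor beads.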
G9a block: inhibitors of human histone lysine methyltransferase G9a. Q96KQ7. G9a H3K9 monomethylation, AlphaScreen, 2 h. Potency, µM (highest dose often 102 µM), without a hit: top-dose activity, negative = inhibition, usual class: inhibitors. 350,000 compounds, 8.8% hits. AID 504332; further: potency means the concentration at half of the fitted maximal effect; on the % scale 0 is the no-effect control and ±100 the full control effect; nearly all actives have a fitted effect of over 75% in size
Target sequence (Q96KQ7 913-1193 limits assumed): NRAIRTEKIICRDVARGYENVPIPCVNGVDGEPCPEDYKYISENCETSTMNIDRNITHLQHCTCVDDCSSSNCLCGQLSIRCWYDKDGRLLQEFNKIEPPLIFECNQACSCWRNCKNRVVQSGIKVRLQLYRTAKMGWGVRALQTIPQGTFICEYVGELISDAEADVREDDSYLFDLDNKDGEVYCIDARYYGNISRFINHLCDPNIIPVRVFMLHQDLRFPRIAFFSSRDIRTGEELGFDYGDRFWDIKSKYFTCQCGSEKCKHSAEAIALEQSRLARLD
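AlphaScreen detection with an anti-monomethyl H3K9 antibody quantified product after a 2 h room-temperature reaction containing 500 nM biotinylated H3K9 peptide, 20 µM SAM and 20 nM enzyme, which had been preincubated 15 min with compound.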
* marks the source's active call; other numbers are inactive results; ! = not active in a repeat; [ ] = dose if it differs, or a comment. Unless noted, the call rests on the fitted dose curve; in most records, active means well fitted inhibition curve with a large enough effect; inconclusive means small, poorly fitted or top-dose-only effect; inactive means no such curve, though single readings can be large or run the other way.

`CCOC(=O)c1cc(-c2ccccc2)n(CC(=O)Nc2cc(Cl)c(OC)cc2OC)c1C` gave JMJD2A Tudor -11.5%, HP1b binding inh 55.0%, BAZ2B block 3.8% and G9a block -20.8%[59 µM].
For Cc1ccc2c(=O)cc(CSc3ccccc3)[nH]c2c1C the results were JMJD2A Tudor -14.9%, HP1b binding inh 17.5%[57 µM], BAZ2B block 8.0% and G9a block 20.4%[59 µM].
For O=C(COC(=O)c1cccc(S(=O)(=O)N2CCc3ccccc3C2)c1)NCc1ccco1 the results were JMJD2A Tudor 4.1%, Six1-Eya2 inh -3.7, HP1b binding inh 26.5%, CtBP-E1A inh -2.0, BAZ2B block 50.1µM* and G9a block inconclusive.
Screening CCCCN(CCCC)Cc1cc(=O)oc2cc(OC)c(Cl)cc12 returned Six1-Eya2 inh 8.6 and CtBP-E1A inh 7.1.
`CCOC(=O)N1CCC(N2Cc3cccc(C(=O)Nc4ccc(N(CC)CC)cc4C)c3C2=O)CC1` gave JMJD2A Tudor 25.1µM*, Six1-Eya2 inh -1.7, HP1b binding inh inconclusive, CtBP-E1A inh 2.6, BAZ2B block 14.1µM* and G9a block 10µM*.
For COc1ccccc1NS(=O)(=O)c1cc(NC(=O)CNC(=O)c2ccccc2)ccc1C the results were JMJD2A Tudor -22.3%[57.1 µM], Six1-Eya2 inh inconclusive, HP1b binding inh 13.6%, CtBP-E1A inh inconclusive, BAZ2B block -7.9% and G9a block 3.1%[59 µM].
Cc1cccc2c1-c1sc(C(=O)Nc3ccccc3N3CCN(C)CC3)cc1CO2 was read as JMJD2A Tudor inconclusive, Six1-Eya2 inh -8.3, HP1b binding inh -6.7%, CtBP-E1A inh 2.0 and BAZ2B block 44.7µM*.
COCc1[nH][nH]c(=O)c1/C=N/N1CCOCC1 was read as JMJD2A Tudor 5.4%, Six1-Eya2 inh 7.4, HP1b binding inh 26.1%, CtBP-E1A inh 9.2, BAZ2B block inconclusive and G9a block -5.9%.
For CC(=O)/C(C#N)=C1\NC(=O)C(Cc2ccccc2C)S1 (stereo not given) the results were JMJD2A Tudor inconclusive, Six1-Eya2 inh -0.6, HP1b binding inh 19.9%, CtBP-E1A inh -10.8, BAZ2B block -23.4% and G9a block 20µM*.
Screening O=C(O)CC(C(=O)O)N1C(=O)/C(=C/C=C/c2ccco2)SC1=S (stereo not given) returned JMJD2A Tudor 3.55µM*, Six1-Eya2 inh inconclusive, HP1b binding inh 3.55µM*, CtBP-E1A inh -12.8, BAZ2B block 5.01µM* and G9a block -186.1%[59 µM].
Screening CCOC(=O)c1cc2c(=O)n3ccccc3nc2n(C(C)C)c1=NC(=O)c1c(-c2ccccc2Cl)noc1C returned JMJD2A Tudor 5.5%, Six1-Eya2 inh 4.8, HP1b binding inh 45.9%, CtBP-E1A inh -7.1 and G9a block -0.5%.
`Cc1ccc(CNC(=O)c2ccc(N3CCC4(CC3)CC(c3ccccc3)=NO4)c([N+](=O)[O-])c2)cc1` gave JMJD2A Tudor -34.7%, Six1-Eya2 inh -23.2, HP1b binding inh inconclusive, CtBP-E1A inh -17.0, BAZ2B block -31.0% and G9a block 70.8µM*.
For O=C(Nc1nn[nH]n1)c1cccc(Oc2ccccc2)c1 the results were JMJD2A Tudor inconclusive, Six1-Eya2 inh 13.5, HP1b binding inh 29.9%, CtBP-E1A inh 0.0, BAZ2B block 11.9% and G9a block 39.8µM*.
`Cc1cc(N)c2ccccc2[n+]1CCCCCCCCCC[n+]1c(C)cc(N)c2ccccc21` gave G9a block 50.1µM*!.
Screening Cc1c(Cl)cccc1N1CC(C)(C)C1=O returned JMJD2A Tudor -35.7%, Six1-Eya2 inh 5.1, HP1b binding inh -6.5%, CtBP-E1A inh 6.1, BAZ2B block -0.4% and G9a block 6.7%.
`COc1ccc(N2CCN(C(=O)c3cc(-c4ccc(F)cc4)[nH]c3C)CC2)cc1` gave JMJD2A Tudor 44.7µM*, Six1-Eya2 inh -21.0, HP1b binding inh inconclusive, CtBP-E1A inh 0.0, BAZ2B block 44.7µM* and G9a block 44.7µM*.
